Experimental data reported in PubChem BioAssay (Tox21).
Inconclusive results are not listed. Where a call stands in place of a potency, no number is given. The source made the active and inactive calls. Unless noted, the call rests on the fitted dose curve.

Legend:
[1] = Nuclear factor erythroid 2-related factor 2/antioxidant responsive element (Nrf2/ARE) small molecule agonists: qHTS cell viability counter screen in human keratinocytes (AID 1919968; active means well fitted curve in the direction sought with a large enough effect in the repeat runs; an effect the other way counts as inactive or inconclusive; further: nearly all actives have a fitted effect of over 55% in size; further: potency means the concentration at half of the fitted maximal effect)
Summary of the method: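 Stably transfected HaCaT (KeratinoSens), 1,500/well. Test agents in DMSO were applied for 23 h, 37 C/5% CO2. CellTiter-Fluor was incubated 1 h before the fluorescence read.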

[2] = Nuclear factor erythroid 2-related factor 2/antioxidant responsive element (Nrf2/ARE) small molecule agonists: luciferase reporter gene qHTS assay in human keratinocytes (AID 1919969); further: nearly all actives have a fitted effect of over 35% in size; further: potency means the concentration at half of the fitted maximal effect
[3] = biological target: Gonadotropin-releasing hormone receptor (Homo sapiens) (UniProt P30968); assay: Human gonadotropin-releasing hormone receptor (GnRHR) small molecule agonists, calcium flux assay in GnRHR-HEK293 cells (AID 1920063); further: nearly all actives have a fitted effect of over 35% in size; further: potency means the concentration at half of the fitted maximal effect
Gonadotropin-releasing hormone receptor (Homo sapiens), sequence (P30968 whole entry, looked up): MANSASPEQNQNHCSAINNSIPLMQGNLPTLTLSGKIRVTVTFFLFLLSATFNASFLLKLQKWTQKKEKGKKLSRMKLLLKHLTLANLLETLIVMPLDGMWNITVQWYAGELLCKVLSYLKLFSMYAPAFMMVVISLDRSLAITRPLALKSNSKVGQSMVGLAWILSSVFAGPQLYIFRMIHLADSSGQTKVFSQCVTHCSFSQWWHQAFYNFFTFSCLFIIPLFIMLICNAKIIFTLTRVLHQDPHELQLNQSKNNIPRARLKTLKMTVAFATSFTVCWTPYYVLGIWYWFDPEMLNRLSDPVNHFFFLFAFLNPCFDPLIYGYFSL
Summary of the method: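 Stable human GnRHR HEK293 line. 18 h plating, then calcium dye for 1 h at 37 C. Agonist-mode compound addition from DMSO stocks; fluorescence monitored 3 min.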

[4] = biological target: KiSS-1 receptor (Homo sapiens) (UniProt Q969F8); assay: Human kisspeptin (KISS1R) small molecule agonists, calcium flux assay in KISS1R-HEK293 cells (AID 1920064; active means well fitted curve in the direction sought with a large enough effect in the repeat runs; an effect the other way counts as inactive or inconclusive)
KiSS-1 receptor (Homo sapiens), sequence (Q969F8 whole entry, looked up): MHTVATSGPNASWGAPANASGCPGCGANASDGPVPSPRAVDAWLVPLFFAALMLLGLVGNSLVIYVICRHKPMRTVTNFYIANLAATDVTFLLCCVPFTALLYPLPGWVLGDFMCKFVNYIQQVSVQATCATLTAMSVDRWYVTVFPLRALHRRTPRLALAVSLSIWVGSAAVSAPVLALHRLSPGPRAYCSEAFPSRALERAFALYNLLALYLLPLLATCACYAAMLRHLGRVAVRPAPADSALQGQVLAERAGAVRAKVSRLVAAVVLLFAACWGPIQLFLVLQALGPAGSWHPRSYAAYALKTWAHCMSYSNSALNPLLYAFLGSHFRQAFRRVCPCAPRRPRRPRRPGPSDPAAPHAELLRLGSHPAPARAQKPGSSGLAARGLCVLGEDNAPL
Summary of the method: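 After overnight (18 h) culture at 37 C/5% CO2, human KISS1R-HEK293 cells received calcium dye for 1 h, then test compound; emission at 540 nm (excitation 480 nm) was tracked for 3 min.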

[5] = G protein-coupled receptor (GPCR) small molecule agonists, calcium flux assay: HEK293 wild type cell line counter screen (AID 1920065)
Summary of the method: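 Following 18 h incubation at 37 C/5% CO2, plates got calcium dye for 1 h; compounds, ATP or DMSO were then pinned in and fluorescence followed kinetically (480/540 nm).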

[6] = p53 small molecule agonists, cell-based qHTS assay with human liver microsomes (AID 1963577);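 further: p53 response element beta-lactamase reporter cells with liver microsomes plus NADPH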
Summary of the method: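 16 h, 37 C exposure of p53RE-bla cells to compounds with human liver microsomes and NADPH (0.5 mg/mL final each); detection via LiveBLAzer mixture, 2 h dark at room temperature.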

[7] = p53 small molecule agonists, cell-based qHTS assay with rat liver microsomes (AID 1963578)
Summary of the method: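 With rat liver microsomes and NADPH present (0.5 mg/mL final each), p53RE-bla cells are treated with compound for 16 h at 37 C. LiveBLAzer detection mixture is then applied for 2 h at room temperature in the dark.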

[8] = p53 small molecule agonists, cell-based qHTS assay with human liver microsomes: qHTS cell viability counter screen (AID 1963579); further: nearly all actives have a fitted effect of over 45% in size; further: potency means the concentration at half of the fitted maximal effect
Summary of the method: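 In this multiplexed counter screen, the reporter plates were subsequently treated with CellTiter-Glo so that cell viability, reflected by luminescence, could be recorded for p53RE-bla cells dosed 16 h with compounds under microsomal activation (HLM and NADPH).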

[9] = biological target: 5-hydroxytryptamine receptor 2A (Homo sapiens) (UniProt P28223); assay: 5-hydroxytryptamine receptor 2A (HTR2A) small molecule antagonists, cell-based qHTS assay (AID 1963586); further: nearly all actives have a fitted effect of over 45% in size; further: potency means the concentration at half of the fitted maximal effect
5-hydroxytryptamine receptor 2A (Homo sapiens), sequence (P28223 whole entry, looked up): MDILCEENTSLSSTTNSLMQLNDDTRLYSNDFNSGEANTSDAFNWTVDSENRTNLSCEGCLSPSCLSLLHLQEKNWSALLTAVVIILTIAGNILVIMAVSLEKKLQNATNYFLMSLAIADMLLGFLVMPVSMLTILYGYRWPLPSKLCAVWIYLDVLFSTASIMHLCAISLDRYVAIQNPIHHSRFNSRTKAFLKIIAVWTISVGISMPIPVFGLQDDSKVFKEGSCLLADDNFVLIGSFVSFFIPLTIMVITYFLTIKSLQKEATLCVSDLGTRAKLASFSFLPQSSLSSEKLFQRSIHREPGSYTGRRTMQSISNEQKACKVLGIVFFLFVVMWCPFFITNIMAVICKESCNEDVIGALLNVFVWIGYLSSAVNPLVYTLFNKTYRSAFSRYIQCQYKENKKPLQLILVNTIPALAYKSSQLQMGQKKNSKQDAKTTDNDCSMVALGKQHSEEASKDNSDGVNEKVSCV
Summary of the method: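 CHO cells stably expressing human HTR2A were plated for 18 h at 37 C, then loaded with calcium dye for 1 h. Compounds were preincubated 5 min at room temperature before DOI (4 nM solution) was added. Kinetic fluorescence was read for 3 min.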

[10] = biological target: 5-hydroxytryptamine receptor 2A (Homo sapiens) (UniProt P28223); assay: 5-hydroxytryptamine receptor 2A (HTR2A) small molecule agonists, cell-based qHTS assay (AID 1963587); further: nearly all actives have a fitted effect of over 30% in size
Summary of the method: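 CHO cells stably expressing human HTR2A, plated 18 h, loaded with calcium dye 1 h at 37 C. Agonist mode: compounds added and intracellular calcium fluorescence recorded kinetically for 2 min at 1 sec intervals.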

[11] = biological target: Muscarinic acetylcholine receptor M1 (Homo sapiens) (UniProt P11229); assay: Cholinergic receptor muscarinic 1 (CHRM1) small molecule antagonists, cell-based qHTS assay (AID 1963588); further: nearly all actives have a fitted effect of over 40% in size; further: potency means the concentration at half of the fitted maximal effect
Muscarinic acetylcholine receptor M1 (Homo sapiens), sequence (P11229 whole entry, looked up): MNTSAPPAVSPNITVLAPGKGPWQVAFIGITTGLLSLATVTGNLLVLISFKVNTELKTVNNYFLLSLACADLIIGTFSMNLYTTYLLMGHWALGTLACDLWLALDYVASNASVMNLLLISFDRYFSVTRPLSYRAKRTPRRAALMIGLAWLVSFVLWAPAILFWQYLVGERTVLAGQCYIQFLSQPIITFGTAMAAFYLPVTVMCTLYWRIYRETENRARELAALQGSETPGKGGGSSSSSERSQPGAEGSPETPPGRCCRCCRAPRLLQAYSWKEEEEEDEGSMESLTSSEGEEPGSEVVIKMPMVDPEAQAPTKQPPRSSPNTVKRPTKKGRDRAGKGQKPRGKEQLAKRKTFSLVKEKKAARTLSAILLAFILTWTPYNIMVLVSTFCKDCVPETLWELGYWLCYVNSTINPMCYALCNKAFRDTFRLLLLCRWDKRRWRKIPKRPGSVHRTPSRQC
Summary of the method: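 Compounds were tested at 15 concentrations in three independent runs. Dye-loaded CHRM1-CHO cells were exposed 5 min at room temperature before stimulation by acetylcholine added at 50nM. Intracellular calcium was read kinetically on FDSS for 3 min.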

[12] = biological target: Beta-2 adrenergic receptor (Homo sapiens) (UniProt P07550); assay: Adrenergic beta2 receptor (ADRB2) small molecule antagonists, cell-based qHTS assay (AID 1963592); further: series mostly up to about 92 µM; nearly all actives have a fitted effect of over 50% in size
Beta-2 adrenergic receptor (Homo sapiens), sequence (P07550 whole entry, looked up): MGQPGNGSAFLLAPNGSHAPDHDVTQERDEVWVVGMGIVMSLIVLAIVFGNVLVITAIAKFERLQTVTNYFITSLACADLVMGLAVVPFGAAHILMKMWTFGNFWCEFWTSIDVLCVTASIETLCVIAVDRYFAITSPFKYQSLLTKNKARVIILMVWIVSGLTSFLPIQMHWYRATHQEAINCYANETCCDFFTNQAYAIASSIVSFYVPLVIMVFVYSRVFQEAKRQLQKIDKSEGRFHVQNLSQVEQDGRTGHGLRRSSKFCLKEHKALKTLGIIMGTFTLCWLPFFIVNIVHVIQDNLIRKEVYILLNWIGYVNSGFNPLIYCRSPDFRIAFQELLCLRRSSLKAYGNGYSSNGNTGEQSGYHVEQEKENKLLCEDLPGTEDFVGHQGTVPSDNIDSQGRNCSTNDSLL
Summary of the method: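 Assay format: CHO-ADRB2 cells, 18-20hr seeding at 37C/5% CO2, then compound plus 1nM isoproterenol agonist mix for 0.5hr RT. Homogeneous time-resolved fluorescence cAMP detection after 1hr, expressed as 665/615 nm ratio.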

[13] = biological target: D(2) dopamine receptor (Homo sapiens) (UniProt P14416); assay: Dopamine D2 receptor (DRD2) small molecule antagonists, cell-based qHTS assay (AID 1963595; active means well fitted inhibition curve with a large enough effect in the signal ratio in the repeat runs, with a control signal flat; the % refers to the signal ratio)
D(2) dopamine receptor (Homo sapiens), sequence (P14416 whole entry, looked up): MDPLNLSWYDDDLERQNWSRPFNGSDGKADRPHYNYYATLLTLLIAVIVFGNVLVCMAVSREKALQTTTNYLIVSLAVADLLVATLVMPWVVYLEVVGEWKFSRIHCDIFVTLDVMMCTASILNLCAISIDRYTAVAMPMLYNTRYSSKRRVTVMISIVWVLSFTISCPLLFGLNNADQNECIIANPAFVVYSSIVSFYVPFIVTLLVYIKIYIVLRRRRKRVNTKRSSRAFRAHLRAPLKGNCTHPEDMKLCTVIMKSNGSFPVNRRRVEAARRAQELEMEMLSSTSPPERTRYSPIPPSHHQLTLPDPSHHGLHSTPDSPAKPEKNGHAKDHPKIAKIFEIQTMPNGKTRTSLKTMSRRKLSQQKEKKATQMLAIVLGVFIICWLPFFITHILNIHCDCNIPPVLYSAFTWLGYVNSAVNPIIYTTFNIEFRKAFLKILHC
Summary of the method: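 Antagonism was scored as restored cAMP in HEK293-DRD2 cells. These cells were stimulated with 200 nM NKH477 and 12 nM quinpirole for 30 min at room temperature, in the presence of 0.1 mM Ro20-1724.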

[14] = cAMP Responsive Elements (CRE) small molecule agonists, cell-based qHTS assay (AID 1963590)
Summary of the method: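 Test agents in DMSO were incubated 3 h at 37 C/5% CO2 with CRE-bla HEK 293T cells seeded 18 h earlier; LiveBLAzer B/G FRET substrate was added and read after 2 h at room temperature.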

[15] = cAMP Responsive Elements (CRE) small molecule antagonists, cell-based qHTS assay (AID 1963591; active means well fitted inhibition curve with a large enough effect in the signal ratio in the repeat runs, not every such curve was filed as active; the % refers to the signal ratio; further: potency means the concentration at half of the fitted maximal effect)
Summary of the method: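 Reporter line CRE-bla HEK 293T in dialyzed-FBS DMEM; cells preincubated 18 h, treated 3 h with compound plus NKH477 (0.25 uM final); LiveBLAzer FRET, 2 h RT.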

[16] = biological target: D(2) dopamine receptor (Homo sapiens) (UniProt P14416); assay: Dopamine D2 receptor (DRD2) small molecule agonists, cell-based qHTS assay (AID 1963594); further: nearly all actives have a fitted effect of over 35% in size
Summary of the method: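 HEK293 cells stably expressing human DRD2, pre-treated with PDE inhibitor Ro20-1724 (0.1 mM final) and compound 10 min at room temperature, then stimulated with NKH477 (200nM […]) for 30 min. cAMP read by HTRF (665/620 nm).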

[17] = p53 small molecule agonists, cell-based qHTS assay with rat liver microsomes: qHTS cell viability counter screen (AID 1963580); further: nearly all actives have a fitted effect of over 45% in size
Summary of the method: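 After the beta-lactamase ratio was read, CellTiter-Glo was added to the same wells and luminescence measured at 30 min; cells had been treated 16 h at 37 C with compounds, rat liver microsomes and NADPH (0.5 mg/mL final each).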

[18] = p53 small molecule agonists, cell-based qHTS assay: qHTS cell viability counter screen (AID 1963581); further: nearly all actives have a fitted effect of over 45% in size; further: potency means the concentration at half of the fitted maximal effect
Summary of the method: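 qHTS counter screen: 16 h compound exposure at 37 C of p53RE-bla HCT-116 cells (4,000 per well, seeded 5 h prior), cell viability by ATP luminescence.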

[19] = p53 small molecule agonists, cell-based qHTS assay (AID 1963582; active means well fitted activation curve with a large enough effect in the signal ratio in the repeat runs, not every such curve was filed as active; the % refers to the signal ratio)
Summary of the method: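 Measured: fluorescence from cleaved LiveBLAzer substrate. System: p53RE-bla cells, 16 h compound treatment at 37 C, 2 h substrate step at room temperature.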

[20] = biological target: Muscarinic acetylcholine receptor M1 (Homo sapiens) (UniProt P11229); assay: Cholinergic receptor muscarinic 1 (CHRM1) small molecule agonists, cell-based qHTS assay (AID 1963589); further: nearly all actives have a fitted effect of over 35% in size
Summary of the method: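 Kinetic fluorescence (1 s intervals) of calcium-sensitive dye in human M1 CHO cells after compound addition; cells pre-incubated 18 h at 37 C/5% CO2 and dye-loaded 1 h.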

Row | Structure (SMILES) | Potency [1] | Potency [2] | Potency [3] | outcome [4] | outcome [5] | Potency [6] | Potency [7] | Potency [8] | Potency [9] | Potency [10] | Potency [11] | Potency [12] | Potency [13] | Potency [14] | Potency [15] | Potency [16] | Potency [17] | Potency [18] | Potency [19] | Potency [20]
1 | CCCCCCc1ccc(N)cc1 | inactive | 27.3 µM (active) | inactive | inactive | inactive | inactive | inactive | inactive | inactive | inactive | inactive | inactive | inactive | – | – | – | – | – | – | –
2 | CCOc1ccc([N+](=O)[O-])cc1 | 62 µM (active) | inactive | inactive | inactive | inactive | inactive | inactive | 41.4 µM (active) | inactive | – | – | inactive | – | inactive | 55.3 µM (active) | inactive | – | – | – | –
3 | CCN(CC)C(=O)N1CCN(C)CC1 | inactive | inactive | inactive | inactive | inactive | inactive | inactive | – | inactive | inactive | inactive | inactive | inactive | inactive | inactive | inactive | inactive | inactive | inactive | inactive
4 | Nc1[nH]c(=O)ncc1F | inactive | inactive | inactive | inactive | inactive | inactive | inactive | inactive | – | – | – | inactive | inactive | inactive | inactive | inactive | – | – | inactive | –
5 | COCC(=O)Nc1c(I)c(C(=O)NCC(O)CO)c(I)c(C(=O)N(C)CC(O)CO)c1I (stereo unspecified) | inactive | inactive | inactive | inactive | inactive | inactive | inactive | – | inactive | inactive | inactive | inactive | inactive | inactive | inactive | inactive | inactive | inactive | inactive | inactive
6 | CCCCCCCCCCCCCCCC(=O)OC[C@H](O)[C@H]1OC(=O)C(O)=C1O | inactive | inactive | inactive | inactive | inactive | inactive | inactive | inactive | inactive | inactive | inactive | inactive | inactive | inactive | inactive | inactive | – | – | – | –
7 | CCOC(=O)/C=C/C(=O)O | inactive | 61.1 µM (active) | inactive | inactive | inactive | inactive | inactive | inactive | inactive | inactive | inactive | inactive | inactive | inactive | – | inactive | – | inactive | – | inactive
8 | O=C(O)CCC(=O)OC[C@@H](NC(=O)C(Cl)Cl)[C@H](O)c1ccc([N+](=O)[O-])cc1 | inactive | inactive | inactive | inactive | inactive | inactive | inactive | – | inactive | inactive | inactive | inactive | – | inactive | inactive | inactive | inactive | inactive | inactive | inactive
9 | C=C(C)C(=O)OCC1CCCO1 (stereo unspecified) | inactive | inactive | inactive | inactive | inactive | inactive | inactive | – | inactive | inactive | inactive | inactive | inactive | inactive | inactive | inactive | inactive | inactive | inactive | inactive
10 | CCCCCCCCCCCC(=O)NCCCN(C)C | 27.3 µM (active) | inactive | 30.9 µM (active) | inactive | inactive | inactive | inactive | 45.8 µM (active) | 1.68 µM (active) | inactive | 8.4 µM (active) | – | – | – | – | inactive | – | 32.4 µM (active) | – | inactive
11 | CCCCCCC(=O)OCC | inactive | inactive | inactive | inactive | inactive | inactive | inactive | inactive | inactive | inactive | inactive | – | inactive | inactive | inactive | inactive | – | inactive | – | inactive
12 | Cc1cc(F)ccc1-c1cc(N2CC[C@@H](O)[C@H]2CO)ncc1N(C)C(=O)C(C)(C)c1cc(C(F)(F)F)cc(C(F)(F)F)c1 | 19 µM (active) | inactive | inactive | inactive | inactive | inactive | inactive | 14.3 µM (active) | inactive | inactive | inactive | – | – | – | – | inactive | – | 16 µM (active) | – | inactive
13 | CCCCOc1ccc(OCCCN2CCOCC2)cc1 | inactive | inactive | inactive | inactive | inactive | inactive | inactive | inactive | – | – | – | inactive | inactive | inactive | – | – | – | inactive | – | –
14 | CC(C)CCCCCCc1ccc(OCCOCCO)cc1 | inactive | inactive | inactive | inactive | inactive | inactive | inactive | – | inactive | inactive | inactive | inactive | inactive | inactive | inactive | inactive | inactive | inactive | inactive | inactive
15 | Nc1ccc(C(=O)N2CC3CC(CN(Cc4ccccc4)C3)C2)cc1 | inactive | inactive | inactive | inactive | inactive | inactive | inactive | inactive | inactive | inactive | 1.83 µM (active) | inactive | inactive | – | – | inactive | – | inactive | – | –
16 | COC(=O)C(C)O (stereo unspecified) | inactive | inactive | inactive | inactive | inactive | inactive | inactive | inactive | inactive | inactive | inactive | inactive | inactive | – | inactive | inactive | – | – | inactive | inactive
